Where “and” joins values, the source holds several entries; their conditions need not be identical. Equal values may be shown once. Inconclusive results are not listed. Calls of active or inactive are those of the source. Unless noted, the call rests on the fitted dose curve; in most records, active means well fitted curve in the direction sought with a large enough effect in the repeat runs; inconclusive means weak or mixed curves; inactive means no such curve, though single readings can be large; an effect the other way counts as inactive or inconclusive.
Assays:
[1] = qHTS assay to identify small molecule antagonists of the glucocorticoid receptor (GR) signaling pathway - cell viability counter screen (AID 720693); further: nearly all actives have a fitted effect of over 55% in size
[2] = qHTS assay for identifying genotoxic compounds that show differential cytotoxicity against isogenic chicken DT40 cell lines with known DNA damage response pathways - wild type cell line (AID 743012); further: nearly all actives have a fitted effect of over 60% in size; further: potency means the concentration at half of the fitted maximal effect
How it was run: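 Quantitative HTS on parental DT40 cells: 40 h compound treatment at 37 C/5% CO2, with viability then determined by CellTiter-Glo luminescence. Values serve as the DNA repair-proficient reference for differential cytotoxicity.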

[3] = qHTS assay for identifying genotoxic compounds that show differential cytotoxicity against isogenic chicken DT40 cell lines with known DNA damage response pathways - Rev3 mutant cell line (AID 743014); further: nearly all actives have a fitted effect of over 55% in size; further: potency means the concentration at half of the fitted maximal effect
[4] = qHTS assay for identifying genotoxic compounds that show differential cytotoxicity against isogenic chicken DT40 cell lines with known DNA damage response pathways - Rad54/Ku70 mutant cell line (AID 743015); further: nearly all actives have a fitted effect of over 60% in size; further: potency means the concentration at half of the fitted maximal effect
[5] = qHTS assay to identify small molecule antagonists of the androgen receptor (AR) signaling pathway - cell viability counter screen (AID 743033; further: nearly all actives have a fitted effect of over 45% in size; further: potency means the concentration at half of the fitted maximal effect)
[6] = qHTS assay to identify small molecule antagonists of the androgen receptor (AR) signaling pathway using the MDA cell line - cell viability counter screen (AID 743041; further: nearly all actives have a fitted effect of over 45% in size)
How it was run: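 Viability counter screen run alongside the AR antagonist reporter: cells seeded 5 h before compound, R1881 added, 16 h incubation at 37C without CO2, fluorescent CellTiter-Fluor signal quantified.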

[7] = target: Androgen receptor (Homo sapiens) (UniProt P10275); test: qHTS assay to identify small molecule antagonists of the androgen receptor (AR) signaling pathway (AID 743035; active means well fitted inhibition curve with a large enough effect in the signal ratio in the repeat runs, not every such curve was filed as active; the % refers to the signal ratio)
How it was run: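 Cell line: GeneBLAzer AR-UAS-bla GripTite (HEK293). Stimulus: R1881 added after compound. Exposure: 16 h, 37C, 5% CO2. Readout: LiveBLAzer B/G FRET fluorescence after 2 h at room temperature.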

[8] = target: Androgen receptor (Homo sapiens) (UniProt P10275); test: qHTS assay to identify small molecule agonists of the androgen receptor (AR) signaling pathway (AID 743036; active means well fitted activation curve with a large enough effect in the signal ratio in the repeat runs, with a control signal flat, not every such curve was filed as active; the % refers to the signal ratio)
How it was run: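 Activation was read as beta-lactamase FRET signal from LiveBLAzer B/G substrate, added for 2 h at room temperature. Before that, GeneBLAzer AR-UAS-bla GripTite (HEK293) cells had 16 h compound exposure at 37C.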

[9] = target: Androgen receptor (Homo sapiens) (UniProt P10275); test: qHTS assay to identify small molecule agonists of the androgen receptor (AR) signaling pathway using the MDA cell line (AID 743040; further: nearly all actives have a fitted effect of over 20% in size)
How it was run: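 Luminescence from ONE-Glo, read after 30 min at room temperature, reflects MMTV-driven luciferase in MDA-kb2 cells (AR- and GR-responsive). Treatment lasted 16 h at 37C, 0% CO2.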

[10] = target: Androgen receptor (Homo sapiens) (UniProt P10275); test: qHTS assay to identify small molecule antagonists of the androgen receptor (AR) signaling pathway using the MDA cell line (AID 743042; further: nearly all actives have a fitted effect of over 55% in size)
How it was run: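 MDA-kb2 cells (human breast carcinoma, stably carrying an MMTV-luciferase reporter responsive to AR and GR) were plated at 3,000 cells/well and preincubated 5 hr at 37C, then given compound plus R1881 agonist for 16 h. ONE-Glo luminescence was read.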

Measured: Potency

Chain of Androgen receptor (Homo sapiens) (P10275 whole entry, looked up): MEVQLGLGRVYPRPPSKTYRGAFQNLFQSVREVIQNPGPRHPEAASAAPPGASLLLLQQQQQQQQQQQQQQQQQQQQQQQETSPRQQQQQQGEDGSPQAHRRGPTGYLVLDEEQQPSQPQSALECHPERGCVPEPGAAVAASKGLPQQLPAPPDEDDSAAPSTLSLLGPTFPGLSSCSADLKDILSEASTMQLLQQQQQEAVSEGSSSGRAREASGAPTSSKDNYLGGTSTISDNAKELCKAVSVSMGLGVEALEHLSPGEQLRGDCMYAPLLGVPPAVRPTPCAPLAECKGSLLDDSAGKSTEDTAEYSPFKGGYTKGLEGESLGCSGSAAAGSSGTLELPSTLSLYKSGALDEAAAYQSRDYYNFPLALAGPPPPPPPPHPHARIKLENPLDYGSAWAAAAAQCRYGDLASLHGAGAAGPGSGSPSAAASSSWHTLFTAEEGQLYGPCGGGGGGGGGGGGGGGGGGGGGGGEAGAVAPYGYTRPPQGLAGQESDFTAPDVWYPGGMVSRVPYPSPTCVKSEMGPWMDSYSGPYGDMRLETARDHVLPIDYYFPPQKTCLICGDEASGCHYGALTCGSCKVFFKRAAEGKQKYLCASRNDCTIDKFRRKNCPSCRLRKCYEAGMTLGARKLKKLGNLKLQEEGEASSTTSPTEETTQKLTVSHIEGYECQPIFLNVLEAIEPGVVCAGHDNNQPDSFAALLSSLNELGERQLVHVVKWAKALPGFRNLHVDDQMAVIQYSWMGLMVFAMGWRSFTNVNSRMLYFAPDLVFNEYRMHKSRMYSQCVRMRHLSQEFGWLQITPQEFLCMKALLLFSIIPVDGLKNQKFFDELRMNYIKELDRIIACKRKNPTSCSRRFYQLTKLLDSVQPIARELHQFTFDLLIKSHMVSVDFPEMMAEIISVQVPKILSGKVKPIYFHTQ

CCSC(=O)N(CC)C1CCCCC1
inactive: [1] | [2] | [3] | [4] | [5] | [6]

C[N+](C)=CCl
inactive: [1] | [2] | [3] | [4] | [5] | [6]

COc1cc(OC)nc(NC(=O)NS(=O)(=O)c2ncccc2OCC(F)(F)F)n1
inactive: [1] | [2] | [3] | [4] | [5] | [6]

COc1cc2c(cc1OC)[C@@]13CCN4CC5=CCO[C@H]6CC(=O)N2[C@H]1[C@H]6[C@H]5C[C@H]43
active: [2] 24.3 µM | [3] 24.3 µM | [4] 26.6 µM and 13.7 µM
inactive: [1] | [5] | [6]

O=C(NCO)NCO
inactive: [1] | [2] | [3] | [4] | [5] | [6]

CCN(CC)C(=O)[C@@H]1C=C2c3cccc4[nH]cc(c34)C[C@H]2N(C)C1
inactive: [1] | [5] | [6]
active: [2] 8.98 µM and 10.6 µM | [3] 101 µM and 23.7 µM | [4] 31.9 µM and 11.9 µM

CNNC
inactive: [1] | [2] | [3] | [4] | [5] | [6]

CCCCCCBr
inactive: [1] | [2] | [3] | [4] | [5] | [6]

O=C(Nc1ccccc1)N(Cc1ccc(Cl)cc1)C1CCCC1
active: [2] 3.86 µM | [3] 0.611 µM | [4] 1.54 µM
inactive: [1] | [5] | [6]

CCOP(=S)(OCC)Oc1cc(-c2ccccc2)on1
active: [2] 68.6 µM | [3] 61.1 µM | [4] 68.6 µM
inactive: [1] | [5] | [6]

CC(C)(C)C(=O)C(Oc1ccc(Cl)cc1)n1cncn1 (stereo not drawn)
inactive: [1] | [5] | [6]
active: [2] 61.1 µM | [3] 30.6 µM | [4] 30.6 µM

ClCC(Cl)(Cl)Cl
inactive: [1] | [2] | [3] | [4] | [5] | [6]

CNCC(=O)c1ccc(O)c(O)c1
inactive: [1] | [2] | [3] | [4] | [5] | [6]

C=CC1CC=CCC1 (stereo not drawn)
inactive: [1] | [2] | [3] | [4] | [5] | [6]

CNC(=O)O/N=C(\C)SC
inactive: [1] | [2] | [3] | [4] | [5] | [6]

Nc1cc(Cl)ccc1O
inactive: [1] | [5] | [6]
active: [2] 14.9 µM | [3] 14.9 µM | [4] 9.37 µM

CN/C(=N\[N+](=O)[O-])NCC1CCOC1 (stereo not drawn)
inactive: [1] | [2] | [3] | [4] | [5] | [6]

O=C1OC(c2ccc(O)c(S(=O)(=O)O)c2)(c2ccc(O)c(S(=O)(=O)O)c2)c2c(Br)c(Br)c(Br)c(Br)c21
inactive: [1] | [2] | [3] | [4] | [5] | [6]

O=[N+]([O-])c1ccc(CBr)cc1
inactive: [1] | [2] | [3] | [4] | [5] | [6]

COc1cc(OC)nc(Sc2cccc(Cl)c2C(=O)O)n1
inactive: [1] | [2] | [3] | [4] | [5] | [6]

N#CC(O)c1ccccc1 (stereo not drawn)
inactive: [1] | [2] | [3] | [4] | [5] | [6]

CC1CN1P(=O)(N1CC1C)N1CC1C (stereo not drawn)
inactive: [1] | [2] | [3] | [4] | [5] | [6]

N#Cc1c(Cl)cccc1Cl
inactive: [1] | [2] | [3] | [4] | [5] | [6]

O=c1oc2ccccc2c(O)c1C1CCCc2ccccc21 (stereo not drawn)
inactive: [1] | [2] | [3] | [4] | [5] | [6]

C[C@]12CC[C@H]3[C@@H](CC=C4C[C@@H](O)CC[C@@]43C)[C@@H]1CC[C@@H]2O
active: [4] 29.8 µM
inactive: [1] | [2] | [3] | [5] | [6]

COC(=O)COc1ccc(Cl)cc1Cl
inactive: [1] | [2] | [3] | [4] | [5] | [6]

CC(C)COP(=O)(OCC(C)C)OCC(C)C
inactive: [1] | [2] | [3] | [4] | [5] | [6]

CCC1(c2ccccc2)C(=O)NC(=O)NC1=O
inactive: [1] | [2] | [3] | [4] | [5] | [6]

CCOC(=O)NC(=S)Nc1ccccc1NC(=S)NC(=O)OCC
active: [2] 61.1 µM | [3] 30.6 µM | [4] 48.6 µM
inactive: [1] | [5] | [6]

CC1CCC(=O)O1 (stereo not drawn)
inactive: [1] | [2] | [3] | [4] | [5] | [6]

CCOP(=S)(Oc1cnc(C(C)(C)C)nc1)OC(C)C (stereo not drawn)
active: [2] 54.5 µM | [3] 27.3 µM | [4] 48.6 µM
inactive: [1] | [5] | [6]

C[N+](=O)[O-]
inactive: [1] | [2] | [3] | [4] | [5] | [6]

O=NN1CCN(N=O)CC1
inactive: [1] | [2] | [3] | [4] | [5] | [6]

BrCCCCCCBr
inactive: [1] | [2] | [3] | [4] | [5] | [6]

O=P(O)(Oc1ccccc1)Oc1ccccc1
inactive: [1] | [2] | [3] | [4] | [5] | [6]

CCOP(=S)(OCC)SCSP(=S)(OCC)OCC
active: [2] 54.5 µM | [3] 61.1 µM | [4] 61.1 µM
inactive: [1] | [5] | [6]

CCOP(=O)(N=C1SCCS1)OCC
inactive: [1] | [2] | [3] | [4] | [5] | [6]

Oc1c(Cl)cccc1Cl
inactive: [1] | [2] | [3] | [4] | [5] | [6]

O=C1OC(=O)C2C1C1(Cl)C(Cl)=C(Cl)C2(Cl)C1(Cl)Cl (stereo not drawn)
inactive: [1] | [2] | [3] | [4] | [5] | [6]

Cc1ncsc1CCCl
inactive: [1] | [2] | [3] | [4] | [6]

CC(=O)CC(c1ccc(Cl)cc1)c1c(O)c2ccccc2oc1=O (stereo not drawn)
inactive: [1] | [2] | [3] | [4] | [5] | [6]

CC(C)NCC(O)c1ccc(N)c(C#N)c1 (stereo not drawn)
inactive: [1] | [2] | [3] | [4] | [5] | [6]

Cc1nnc2n1-c1sc(CCC(=O)N3CCOCC3)cc1C(c1ccccc1Cl)=NC2
inactive: [1] | [2] | [3] | [4] | [5] | [6]

ClCCOCOCCCl
inactive: [1] | [2] | [3] | [4] | [5] | [6]

CNC(=O)Oc1c(C(C)(C)C)cc(C)cc1C(C)(C)C
not listed: [4]
inactive: all other assays above

C[C@@H]1CN(C2CCC(C#N)(c3ccc(F)cc3)CC2)CC[C@]1(C(=O)O)c1ccccc1 (stereo partly drawn)
inactive: [1] | [2] | [3] | [4] | [5] | [6]

ClC(Cl)C(Cl)Cl
inactive: [1] | [2] | [3] | [4] | [5] | [6]

CCN(CC)CCOC(=O)C(C)(c1ccccc1)c1ccccc1
active: [2] 8.41 µM | [3] 11.9 µM | [4] 23.7 µM
inactive: [1] | [5] | [6]

OCCSCSCCO
inactive: [1] | [2] | [3] | [4] | [5] | [6]

CC(=O)C(Cl)Cl
inactive: [1] | [2] | [3] | [4] | [5] | [6]

CCC#N
inactive: [1] | [2] | [3] | [4] | [6]

CC(C)CP(=S)(S)CC(C)C
active: [2] 13.7 µM | [3] 13.7 µM | [4] 8.63 µM | [5] 17.4 µM
inactive: [1] | [6]

CCCCN(CCCCO)N=O
inactive: [1] | [2] | [3] | [4] | [5] | [6]

CSc1ccc(C(=O)C(C)(C)N2CCOCC2)cc1
active: [2] 48.6 µM | [3] 68.6 µM | [4] 48.6 µM
inactive: [1] | [5] | [6]

COCC(=O)N(c1c(C)cccc1C)N1CCOC1=O
inactive: [1] | [2] | [3] | [4] | [5] | [6]

N#CCBr
inactive: [1] | [2] | [3] | [4] | [5] | [6]

O=C(CCN1CC1)OCC(CO)(COC(=O)CCN1CC1)COC(=O)CCN1CC1
inactive: [1] | [2] | [3] | [4] | [5] | [6]
